Assay [1] is described as follows: viability loss in pontine glioma line – cell-based, SU-DIPG-XVII, MIPE5.0, CellTiter-Glo, qHTS, dose response (AID 1347060; cut-off not given, nearly all actives have AC50 up to about 26 µM;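 for AC50: cells exposed to compound for 48 hours before viability readout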). The following applies: CellTiter-Glo ATP luminescence. A general note: ATP-based viability assays read luminescence as a measure of living cells.
Assay [2] can be described thus: viability loss in pontine glioma line – cell-based, JHH-DIPG-1, MIPE4.0, CellTiter-Glo, qHTS, dose response (AID 1347062; cut-off not given, nearly all actives have AC50 up to about 27 µM;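 for AC50: cells exposed to compound for two days before readout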). The following applies: JHH-DIPG-1 viability, CellTiter-Glo ATP luminescence.
The nature of assay [3]: viability loss in pontine glioma line – cell-based, SU-DIPG-IV, MIPE4.0, CellTiter-Glo, qHTS, dose response (AID 1347063; cut-off not given, nearly all actives have AC50 up to about 30 µM;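 note: compound exposure lasted 48 hours before the viability readout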). As to conditions: CellTiter-Glo ATP luminescence.
Assay [4] is described as follows: viability loss in pontine glioma line – cell-based, SU-DIPG-XXV, MIPE5.0, CellTiter-Glo, qHTS, dose response (AID 1347065; cut-off not given, nearly all actives have AC50 up to about 26 µM;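 note: cells exposed to compound for 48 hours before ATP readout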). As to conditions: CellTiter-Glo ATP luminescence.
Assay [5] in a line: growth inhibition of DIPG cells – cell-based, MIPE4.0 library, CellTiter-Glo luminescence, qHTS (AID 1347066; cut-off not given, nearly all actives have AC50 up to about 30 µM;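 note: cells exposed to compound for 48 hours before readout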). As to conditions: SU-DIPG-VI viability, CellTiter-Glo ATP luminescence.
A short description of assay [6]: growth inhibition of DIPG cells – cell-based, MIPE5.0 library, qHTS (AID 1347068; cut-off not given, nearly all actives have IC50 up to about 30 µM;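 for IC50: cells exposed to compound for 48 hours before viability readout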). As to conditions: SU-DIPG-XXV viability. Background: In qHTS, concentration-response curves come from the screen itself.
Assay [7] is described as follows: JHH-DIPG-1 glioma cell viability, MIPE5.0 library, CellTiter-Glo luminescence, qHTS (AID 1347067; cut-off not given, nearly all actives have AC50 up to about 26 µM;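 note: cells exposed to compound for 48 hours before readout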). The following applies: JHH-DIPG-1 glioma viability, CellTiter-Glo ATP luminescence.
The nature of assay [8]: viability loss with induced miR-34 in A549 – imaging, A549 dox-inducible miR-34, nuclei and caspase counts, primary screen (AID 1347080;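 active = compounds whose cell count with miR-34 switched on is under 0.7 times the count with it off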). The following applies: A549 miR-34 inducible, Hoechst nuclei count, 48 h.
Assay [9] in a line: compounds altering HSF1 focus formation in cells – imaging, Selleck Cancer Library (AID 1347162; in the data active = plate-normalised HSF1 focus index below about 0.46). The following applies: human cells, HSF1 nuclear foci imaging, at 10 µM; SSMD: measured here: HSF1 foci SSMD mean; cell count: measured here: cell number; plate-normalised HSF1 focus index: stronger effect = lower value.
The nature of assay [10]: MELAS cybrid and Rieske KO viability enhancers – cell-based, MELAS cybrids, Rieske KO mouse fibroblasts, CellTiter-Glo, primary screen (AID 1508586;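 active = mean z-score across replicates of 1.96 or higher in either the MELAS or the Rieske mutant cell line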;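 note: z relative to plate mean and SD of compound and empty wells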). As to conditions: low glucose.
Assay [11] in a line: drug combination growth inhibition, ovarian cancer – cell-based, oncology-focused library, rucaparib conditional, profiling panel (AID 1508598). The following applies: patient-derived ovarian cancer cells, CellTiter-Glo viability, 144 h, stronger effect = lower value.

Records with an inconclusive call do not appear. Calls of active or inactive are those of the source.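 Rule for the calls, unless noted: active = normalized viability below 100% at a tested concentration; inactive = the rest.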

One may read the AC50 as the concentration giving half of the maximal activity seen. For orientation: viability means a read-out of living cells in per cent, often relative to untreated cells. The term IC50 denotes the midpoint of a concentration-inhibition curve.

For `CC(=O)OCC(=O)[C@@]1(O)[C@H](C)C[C@H]2[C@@H]3C=C(C)C4=Cc5c(cnn5-c5ccccc5)C[C@]4(C)[C@H]3[C@@H](O)C[C@@]21C`, the AC50 in assay [1] was 20900 nM (active); in assay [2], 9350 nM (active); in assay [3] it was 5260 nM (active); in assay [4], 23500 nM (active); in assay [5], 26400 nM (active). Moreover, the call in assay [6] was inactive.

Take `CNC(=O)c1ccc(N2C(=S)N(c3ccc(C#N)c(C(F)(F)F)c3)C(=O)C2(C)C)cc1F`: the call in assay [1], in [2], in [3], in [4], in [5] and in [7] was inactive. Moreover, the call in [6] was inactive. For the same compound, the fold change in assay [8] (stronger effect = lower value, cell number ratio, induced over uninduced) was 0.873 (inactive); in assay [8] (measured here: relative caspase fold change +Dox/-Dox), 1.28. Moreover, the cell count in assay [8] (measured here: total cells with miR-34 induction, stronger effect = lower value) stood at 7300; in assay [8] (measured here: total cells without miR-34 induction) it was 8360; in [9], 6500. The SSMD in assay [9] was 0.472. In addition, the plate-normalised HSF1 focus index in assay [9] is 1.02 (inactive). In addition, the z-score in assay [10] (MELAS cybrid survival, CellTiter-Glo 48 h, stronger effect = higher value) is -0.357 (inactive); in [10] (Rieske KO mouse fibroblast survival, CellTiter-Glo 72 h), 0.602. Moreover, the viability in assay [11] (at 0.000305 µM, OCI-C5x cells, with rucaparib 10 µM, 100% = cells with rucaparib alone) is 110% (inactive); in [11] (at 0.000305 µM, OCI-C5x cells, without rucaparib), 85.9% (active); in assay [11] (at 0.000305 µM, OCI-P5x cells, with rucaparib 20 µM, 100% = cells with rucaparib alone), 81% (active); in [11] (at 0.000305 µM, OCI-P5x cells, without rucaparib), 76.7% (active); in [11] (at 0.00122 µM, OCI-C5x cells, with rucaparib 10 µM, 100% = cells with rucaparib alone), 110% (inactive); in [11] (at 0.00122 µM, OCI-C5x cells, without rucaparib), 93.5% (active). For the same compound, the viability in assay [11] (at 0.00122 µM, OCI-P5x cells, with rucaparib 20 µM, 100% = cells with rucaparib alone) was 91.6% (active); in assay [11] (at 0.00122 µM, OCI-P5x cells, without rucaparib) it was 82% (active); in assay [11] (at 0.00488 µM, OCI-C5x cells, with rucaparib 10 µM, 100% = cells with rucaparib alone) it was 110% (inactive); in assay [11] (at 0.00488 µM, OCI-C5x cells, without rucaparib), 91.5% (active); in assay [11] (at 0.00488 µM, OCI-P5x cells, with rucaparib 20 µM, 100% = cells with rucaparib alone), 90.9% (active); in [11] (at 0.00488 µM, OCI-P5x cells, without rucaparib), 85% (active). Also, the viability in assay [11] (at 0.0195 µM, OCI-C5x cells, with rucaparib 10 µM, 100% = cells with rucaparib alone) was 113% (inactive); in assay [11] (at 0.0195 µM, OCI-C5x cells, without rucaparib) it was 95.6% (active); in assay [11] (at 0.0195 µM, OCI-P5x cells, with rucaparib 20 µM, 100% = cells with rucaparib alone), 92.4% (active); in assay [11] (at 0.0195 µM, OCI-P5x cells, without rucaparib) it was 87.7% (active); in [11] (at 0.0781 µM, OCI-C5x cells, with rucaparib 10 µM, 100% = cells with rucaparib alone), 108% (inactive); in [11] (at 0.0781 µM, OCI-C5x cells, without rucaparib), 102% (inactive). Further, the viability was 94.7% (active) in [11] (at 0.0781 µM, OCI-P5x cells, with rucaparib 20 µM, 100% = cells with rucaparib alone); 85.3% (active) in assay [11] (at 0.0781 µM, OCI-P5x cells, without rucaparib); 108% (inactive) in assay [11] (at 0.313 µM, OCI-C5x cells, with rucaparib 10 µM, 100% = cells with rucaparib alone); 96.4% (active) in assay [11] (at 0.313 µM, OCI-C5x cells, without rucaparib); 102% (inactive) in assay [11] (at 0.313 µM, OCI-P5x cells, with rucaparib 20 µM, 100% = cells with rucaparib alone); 94.4% (active) in assay [11] (at 0.313 µM, OCI-P5x cells, without rucaparib). The viability is 117% (inactive) in [11] (at 1.25 µM, OCI-C5x cells, with rucaparib 10 µM, 100% = cells with rucaparib alone); 104% (inactive) in assay [11] (at 1.25 µM, OCI-C5x cells, without rucaparib); 102% (inactive) in assay [11] (at 1.25 µM, OCI-P5x cells, with rucaparib 20 µM, 100% = cells with rucaparib alone); 95.6% (active) in [11] (at 1.25 µM, OCI-P5x cells, without rucaparib); 127% (inactive) in assay [11] (at 5 µM, OCI-C5x cells, with rucaparib 10 µM, 100% = cells with rucaparib alone); 108% (inactive) in assay [11] (at 5 µM, OCI-C5x cells, without rucaparib). Besides, the viability was 97.6% (active) in assay [11] (at 5 µM, OCI-P5x cells, with rucaparib 20 µM, 100% = cells with rucaparib alone) and 93.9% (active) in [11] (at 5 µM, OCI-P5x cells, without rucaparib).

Consider `CS[C@H]1SC[C@@H]2C(=O)N(C)[C@H](C(C)C)C(=O)OC[C@H](NC(=O)c3cnc4ccccc4n3)C(=O)N[C@H](C)C(=O)N(C)[C@H]1C(=O)N(C)[C@H](C(C)C)C(=O)OC[C@H](NC(=O)c1cnc3ccccc3n1)C(=O)N[C@H](C)C(=O)N2C`, for which the AC50 in [1] is 3.31 nM (active); in assay [2] it was 1.18 nM (active); in assay [3], 2.63 nM (active); in assay [4] it was 2.96 nM (active); in [7], 1.86 nM (active). In assay [6], the 50% inhibitory concentration (IC50) is 13.2 nM (active).

Values taken from PubChem BioAssay.
